Abeta rescue: compounds reversing amyloid beta toxicity in yeast | yeast expressing A-beta42, growth rescue, OD600, 48 h; response scale: 0% DMSO, 100% iron-clioquinol control | Potency, µM (series often up to 46.1 µM), actives largely listed as activators | actives 0.063% (n = 410,000); also: nearly all actives have a fitted effect of over 55% in size
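Yeast growth medium received pinned compounds, then yeast cells expressing toxic A-beta were added; plates incubated at 30 C for 48 hr. Growth read as absorbance at 600 nm, normalized to DMSO and equimolar FeCl3 plus clioquinol controls.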
Vif-APOBEC3F blk: blocks the Vif interaction with APOBEC3F; HeLa A3F-eYFP + Vif (tagged APOBEC3F with the HIV-1 protein that degrades it), YFP fluorescence increase; Potency, µM (highest dose often 46.1 µM), for inactives: top-dose activity, negative = active; AID 602313; actives 0.2% (n = 390,000); also: % of control where 0% means no effect; nearly all actives have a fitted effect of over 65% in size
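Fluorescence increase (Ex 488/Em 500-530) after overnight compound treatment at 37 deg C flags inhibition of Vif-driven A3F-eYFP loss in stable HeLa A3F-eYFP/Vif cells seeded overnight beforehand.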
Vif-A3G inh: Vif-A3G binding inhibition. Q9HC16. HeLa A3G-eYFP + Vif (tagged APOBEC3G with the HIV-1 protein that degrades it), YFP fluorescence, overnight. Potency, µM (top dose mostly 46.1 µM), for inactives: at the top dose activity, negative = active, usual class: inhibitors. actives 0.076% (n = 410,000). AID 602310; also: % is scaled to controls: 0 for no effect and ±100 for the full control effect; nearly all actives have a fitted effect of over 60% in size
Target sequence (Q9HC16 whole entry, looked up): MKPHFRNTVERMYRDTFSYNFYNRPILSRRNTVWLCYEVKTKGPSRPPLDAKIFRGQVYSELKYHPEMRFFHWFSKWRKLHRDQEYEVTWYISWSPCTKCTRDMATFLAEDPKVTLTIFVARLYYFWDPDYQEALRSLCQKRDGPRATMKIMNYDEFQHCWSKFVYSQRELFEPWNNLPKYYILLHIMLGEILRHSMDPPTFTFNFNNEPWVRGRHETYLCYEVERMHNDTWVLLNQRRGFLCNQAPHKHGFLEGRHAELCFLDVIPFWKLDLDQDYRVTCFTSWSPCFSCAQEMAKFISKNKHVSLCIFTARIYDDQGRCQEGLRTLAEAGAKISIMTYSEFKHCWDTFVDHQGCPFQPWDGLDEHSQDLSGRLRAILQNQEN
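HeLa cells stably expressing Vif and C-terminally eYFP-tagged A3G, seeded overnight at 37 deg C, then exposed to compound by pintool overnight at 37 deg C. Rise in yellow fluorescence (Ex 488/Em 500-530, Acumen) marks blocked Vif-driven A3G degradation.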
Glioma ERSR ind: inducers of ER stress response in human glioma cells | U87-MG GRP78 promoter luciferase reporter, 16 h | Potency, µM, for inactives: at the highest dose activation, usual class: activators | actives 0.02% (n = 420,000) | AID 602332; also: series mostly up to about 76 µM; % of control where 0% means no effect; nearly all actives have a fitted effect of over 35% in size
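Stably transfected U87-MG glioma cells carrying a GRP78-based luciferase sensor; 16 h compound incubation. Luminescence end-point read 10 min after Bright-Glo addition at room temperature.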
PINK1 modulator: changes PINK1 expression; PINK1 immunofluorescence, high-content cytometry, 24 h; Potency, µM (highest dose often 76.6 µM), for the others: top-dose activation (PINK1 increase), actives largely listed as activators; actives 0.2% (n = 410,000); active = well fitted activation curve with a large enough effect; inconclusive = small, poorly fitted or top-dose-only effect; cell line not stated here; also: % of control where 0% means no effect; nearly all actives have a fitted effect of over 65% in size
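Compound titrations (5 concentrations, 24 h) on a stable cell line; DMSO and CCCP controls. Endpoint: fixed-cell PINK1 immunofluorescence with mitochondrial, cell and nuclear markers, scanned by microplate cytometer.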
FUS suppressor: suppressors of FUS proteinopathy in yeast; S. cerevisiae FUS-expressing, growth rescue, OD600, 24 h; Potency, µM (top dose mostly 76.6 µM), most hits filed as activators; actives 0.24% (n = 390,000); AID 1347120;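 also: plate controls were DMSO vehicle for no effect and reference control for full effect; nearly all actives have a fitted effect of over 55% in size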
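Steps: raffinose overnight preculture; dilution to OD 0.005 in 2% galactose minimal medium; compound addition (concentration series); 24hr at 30C, 99% humidity; absorbance read at 600 nm.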
Starred values were filed as active, the others as inactive; i = inactive; ? = inconclusive; / = not tested or not shown; [ ] = dose if it differs, or a comment. Shown are actives, neighbours in structure and some others; about 0.69% of the full set was active somewhere. Unless noted, calls follow the shape of the dose curve; as a rule, active = well fitted curve in the direction sought with a large enough effect; inconclusive = small, poorly fitted or top-dose-only effect, or another doubt; inactive = no such curve, though single readings can be large; an effect the other way counts as inactive or inconclusive. Potency is read from the fitted curve at half-maximal effect.

SMILES | Abeta rescue | Vif-APOBEC3F blk | Vif-A3G inh | Glioma ERSR ind | PINK1 modulator | FUS suppressor
O=C(NC1CC1)c1cccc2c1C(=O)c1ccc(N3CCC(Cc4ccccc4)CC3)cc1S2(=O)=O | i | 22µM* | ? | -2% | -1% | ?
COc1ccccc1CC(=O)Nc1ccc([N+](=O)[O-])cc1O | i | 0% | -5% | -6% | 40µM* | i
O=C1c2cccc3c(N4CCCCC4)ccc(c23)C(=O)N1CCO | i | ? | ? | 5% | 1% | i
Clc1ccccc1/C=N/NC1=Nc2cccc3cccc1c23 | i | 5.6µM* | ? | -2% | ? | /
CCCCn1c(NCc2cc(Cl)ccc2O)nc2ccccc21 | i | -7% | -2% | -5% | ? | i
O=C(CSc1ccc(-c2nc3ccccc3[nH]2)cn1)N1CCN(C(=O)c2ccco2)CC1 | i | -10% | 5% | -3% | ? | 14µM*
CCc1nc2cc(C(=O)N(C)C3CCOC3)cc(NC(=O)c3ccccc3OC)c2n1C (stereo not given) | / | / | / | -3% | 0% | /
O=C(CCC1CCCCC1)NNC(=O)NC12CC3CC(CC(C3)C1)C2 | i | -5% | -3% | -1% | 2%[38.3 µM] | 25µM*
COc1ccccc1-c1oc2ccccc2c1-c1ccc2c(c1)OCO2 | i | 0% | -13% | 9% | 11% | i
S=c1[nH]c2ccccc2n2cccc12 | 11µM* | 4% | 5% | 3% | -1% | i
Cc1sc2ncn(CC(=O)N3CCN(c4ccccc4)CC3)c(=O)c2c1S(=O)(=O)N1CCC(C)CC1 | i | 2% | -4% | -2% | 1% | 25µM*
COc1ccc(-c2cc(=O)oc3c(O)c(O)ccc23)cc1 | i | -18% | 2% | -5% | -1% | i
COc1cccc(NC(=O)c2sc3nc(C)c(C(=O)Nc4ccc(C)cc4C)c(-c4ccco4)c3c2N)c1 | i | ? | -21% | -2% | 3% | ?
CN(C)c1ccc(C=C2SC(=S)NC2=O)cc1 | i | ? | 10µM* | 2% | 3% | i
Cc1ccc(C(=O)NCCn2c(N)c(C#N)c3nc4ccccc4nc32)cc1 | i | 22µM* | ? | 0% | ? | /
CO[C@H]1[C@H](NC(=O)c2cccs2)c2ccccc2C12CCN(Cc1cccn1-c1ccccn1)CC2 | / | / | / | -3% | 0% | /
COc1ccc(OC)c2c(/C=C/c3c(C)[nH]c4ccccc34)ccnc12 | / | / | 0% | -11% | / | /
Cc1cccc(CN2C(=O)[C@@H]3Cc4c([nH]c5ccccc45)C(C)(C)N3C2=O)c1 | 7.9µM* | 5% | 0% | -4% | 7% | i
O=C(C1CCN(S(=O)(=O)c2cccc3nsnc23)CC1)N1CCCCC1 | i | -11% | 1% | -1% | 0% | i
CCS(=O)(=O)N1CCC(C(=O)NCCc2ccc(OC)c(OC)c2)CC1 | i | -4% | 1% | -3% | 10µM* | i
COC(=O)[C@@H]1CCCN1C(=O)c1c(OC)cc(=O)n2c1CCN(Cc1ccc3cccnc3c1)CC2 | / | / | / | -3% | 2% | /
CCOC(=O)N1CCN(Cc2ccc3c(c2)CN(C(=O)c2noc4c2CCCC4)CCO3)CC1 | / | / | / | -6% | 1% | /
CC1=Nc2ccc(C)cc2/C1=C/c1c(N)n2oc(C)cc2nc1=O | i | 11µM* | ? | -1% | ? | i
COc1cccc(N2CCN(C(=O)C3CCN(S(=O)(=O)c4ccc5c(c4)CC(C)N5C(C)=O)CC3)CC2)c1 (stereo not given) | / | -3% | 2% | -1% | -1% | 14µM*
COc1ccc(-c2nn(-c3ccccc3)cc2C(=O)Nc2ccc(C(=O)O)cc2)cc1OC | i | 10% | -7% | -1% | 2% | i
O=C(N/N=C/c1cnc(N2CCCCC2)s1)c1ccc(Cl)cc1 | i | -1% | 4% | 3% | 28µM* | i
